High-throughput results as filed in PubChem.
Most compounds without a hit are left out; they make up all but 3.4% or so of the library.
PAX8 reporter = inhibitors of PAX8 transcriptional activity in RMG-I cells; RMG-I TPO-luciferase reporter, SteadyGlo, 24 h; inhibition, % at 12.6 µM; actives 1.2% (n = 360,000); AID 652154;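 active = mean replicate inhibition at least 60% with every replicate also reaching 60%; inconclusive = only one of the two criteria is met; inactive = mean below 60% and not all replicates reaching 60%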;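 note: luciferase light reporting Pax8 driven TPO promoter activity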
PGC1a acetyl inh = modulators of PGC1a acetylation; U2OS PGC1a acetylation, AlphaScreen anti-acetyl-lysine; with virally co-expressed GCN5 acetyltransferase; inhibition, % at 15.6 µM; actives 0.17% (n = 350,000);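 active = every replicate shows inhibition of at least 40%; inconclusive = mean inhibition at least 40% but some replicate below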
SIRT5 block = blocks human SIRT5 desuccinylation of peptide | Purified SirT5, succinyl-peptide AMC, trypsin-coupled fluorescence | inhibition, % at 15 µM | actives 1.1% (n = 330,000) | AID 652115; in the data active = inhibition above about 15%; inconclusive = no clear call, values can overlap the other calls
Target sequence (Q9NXA8 whole entry, looked up): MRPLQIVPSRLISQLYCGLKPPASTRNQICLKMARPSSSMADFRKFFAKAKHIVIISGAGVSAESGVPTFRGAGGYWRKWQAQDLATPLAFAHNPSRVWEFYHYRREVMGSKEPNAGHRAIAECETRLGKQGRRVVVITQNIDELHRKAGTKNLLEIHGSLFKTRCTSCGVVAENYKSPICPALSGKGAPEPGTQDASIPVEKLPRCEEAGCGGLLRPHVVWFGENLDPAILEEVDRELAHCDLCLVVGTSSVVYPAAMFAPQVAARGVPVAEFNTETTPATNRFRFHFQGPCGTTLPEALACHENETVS
LGR2 antag = blocks bursicon-induced cAMP signaling via Drosophila LGR2 | inhibition, % at 9.99 µM | actives 0.35% (n = 380,000) | HEK293 LGR2, CRE-luciferase, bursicon-stimulated, 4 h;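 active = drop in luminescence signal, shown as inhibition above about 50% in the replicate tests, limit read from the data, passing the limit was not always enough; inconclusive = probably only some replicates passing the limit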;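 note: agonist challenge used bursicon conditioned medium at about half maximal strength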
EWS-Fli inh = EWS/Fli transcriptional activity inhibition | A673 NR0B1-luciferase reporter, viability-normalised | inhibition, % at 12.6 µM | actives 0.67% (n = 350,000) | AID 651661;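 active = mean inhibition of at least 50% after viability correction, with every replicate also passing that limit; inconclusive = mean reaches 50% but only one of two replicates passes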;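 note: firefly luciferase signal divided by Alamar Blue viability fluorescence both relative to DMSO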
Ecoli rRNA inh = inhibitors of bacterial rRNA selective over humanized ribosomes | actives 1.6% (n = 350,000) | E. coli WT GFP vs humanized-ribosome RFP mutants, fluorescence, 24 h; stronger effect = lower value; DMSO median 0, no signal -100 | GFP signal change (wild-type ribosome), % (concentration not given with the values);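 active = significant combined selectivity score with lowered wild-type GFP, culture density cut under 30%, mutant RFP and density less affected; inactive = any of these conditions unmet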
AID977621 = growth inhibition of wild-type GFP E. coli, dose response, H69 mutant RFP, cherry-pick | AID 977621 | 1,900 tested, under 10 active | E. coli wild-type GFP strain growth, fluorescence, 24 h | activity change, negative = inhibition at 50 µM | shares compounds with Ecoli rRNA inh;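 active = Wild-type ribosome reporter drop at least double the humanized mutant ribosome reporter drop, growth loss under a set limit; inconclusive = no clear call, values can overlap the other calls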;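 note: wild-type GFP and H69 mutant RFP strains grown together 50/50 in each well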
AID977628 = growth of wild-type and h24-humanized E. coli strains – h24 mutant RFP vs wild-type GFP, cherry-pick, dose response | activity change, negative = inhibition at 50 µM | 1,900 tested, under 10 active | shares compounds with Ecoli rRNA inh | E. coli WT GFP strain growth, fluorescence, 24 h | AID 977628;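 active = compound lowering the normal-ribosome reporter at least twice as much as the humanized-ribosome reporter, growth loss under a set limit; inconclusive = no clear call, values can overlap the other calls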;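 note: wild-type GFP and h24 humanized RFP strains co-cultured 1 to 1 per well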
A number is an active result; - = inactive; ? = inconclusive; . = not tested or not shown.

SMILES | PAX8 reporter | PGC1a acetyl inh | SIRT5 block | LGR2 antag | EWS-Fli inh | Ecoli rRNA inh | AID977621 | AID977628
O=C(C[n+]1ccc(Cc2ccccc2)cc1)Nc1ccc([N+](=O)[O-])cc1Cl | - | . | - | - | - | -31 | - | -
Cc1cccc(-n2cnc3cc([N+](=O)[O-])ccc32)c1 | - | . | . | - | . | -16 | - | -
COc1ccc2c3c(n(C)c2c1)[C@@H](CO)N(C(=O)Nc1ccc(F)cc1)CC31CCN(Cc2cccnc2)CC1 | . | - | . | - | - | - | . | .
c1ccc(Nc2cccc3c(Nc4ccccc4)cccc23)cc1 | - | - | - | - | - | - | . | .
COC(=O)C[C@H]1CC[C@H]2[C@@H](COc3ccc(NC(=O)Nc4ccc(C#N)cc4)cc3C(=O)N2C)O1 | . | - | - | - | - | - | . | .
COc1ccccc1CC(=O)NCc1csc(-c2cccs2)n1 | - | - | - | - | - | -21 | - | -
Cc1ccc(S(=O)(=O)N(C)C[C@H]2OCCCC[C@H](C)Oc3ccc(NC(=O)NC4CCCCC4)cc3C(=O)N([C@H](C)CO)C[C@H]2C)cc1 | - | - | - | - | - | - | . | .
CC(=O)N1[C@H](CN(CC(C)C)C(=O)c2ccccn2)[C@H](c2ccccc2)[C@@H]1CO | . | . | . | . | . | - | . | .
Cc1ccccc1S(=O)(=O)Cc1ccc(C(=O)NC(C)c2ccc3c(c2)OCCO3)o1 (centres undefined) | - | - | . | - | - | - | . | .
C/C=C/c1ccc([C@@H]2[C@@H](CO)N(C(C)=O)[C@@H]2CNC(=O)CC2CC2)cc1 | - | - | - | - | - | - | . | .
CCN1C(=O)C(CC(=O)Nc2ccc(F)cc2)N(CCCN2CCN(c3ccc(F)cc3)CC2)C1=S (centres undefined) | - | . | - | - | - | -53 | - | ?
COc1cccc(-c2ccc3c(c2)O[C@@H](CN(C)C(=O)C2CCC2)[C@H](C)CN([C@@H](C)CO)S3(=O)=O)c1 | . | - | - | - | - | - | . | .
C[C@H](CO)N1C[C@H](C)[C@@H](CN(C)Cc2cccnc2)OCc2ccccc2-c2c(n(C)c3ccccc23)C1=O | - | - | - | - | - | - | . | .
CC1CCN(CC(O)COCCC23CC4CC(CC(C4)C2)C3)CC1 (centres undefined) | . | - | - | - | - | -40 | - | .
C[C@@H]1CN([C@H](C)CO)S(=O)(=O)c2ccc(-c3ccncc3)cc2O[C@H]1CN(C)C(=O)C1CCC1 | . | - | . | - | - | - | . | .
Cc1ccccc1COc1ccc(-c2nn[nH]n2)cc1 | - | . | - | - | - | -25 | ? | .
Cc1cc2nc(SCC(=O)O)nc(C)c2cc1C | . | - | - | - | - | -17 | - | .
COc1ccc(C#Cc2ccc([C@H]3[C@@H](CO)N4CCCCN(C(=O)Nc5cccc(F)c5)C[C@H]34)cc2)cc1 | 76 | - | . | - | - | -48 | - | -
CO[C@H]1CN(C)C(=O)c2ccc(NC(=O)c3ccccc3)cc2OC[C@H](C)NC[C@@H]1C | . | - | - | - | . | - | . | .
O=C(COC(=O)CCC(=O)c1ccc(F)cc1)Nc1cccc(S(=O)(=O)N2CCCC2)c1 | - | . | - | - | - | -21 | - | -
C[C@H]1CCCCO[C@@H](CN(C)C)[C@@H](C)CN([C@@H](C)CO)C(=O)c2cc(NC(=O)Nc3cccc4ccccc34)ccc2O1 | - | - | - | - | - | - | - | ?
O=C(NC1Cc2ccccc2C1)[C@H]1[C@H](CO)[C@H]2Cn3c(ccc(-c4ccccc4)c3=O)[C@@H]1N2 | - | - | - | - | - | - | . | .
CSCCC1NC(=O)N(C(C)C(=O)Nc2cc(Cl)cc(Cl)c2)C1=O (centres undefined) | - | - | - | - | - | -21 | - | -
CCCCOc1ccc(-c2nnn(CCC(=O)N3CCOCC3)n2)cc1 | . | - | - | - | - | -22 | - | -
Cc1cccc(NC(=O)CN(C)S(=O)(=O)c2cccs2)c1 | . | . | - | - | - | -27 | - | ?
SMILES | PAX8 reporter | PGC1a acetyl inh | SIRT5 block | LGR2 antag | EWS-Fli inh | Ecoli rRNA inh | AID977621 | AID977628
CCCOc1ccc(NC(=O)CC2C(=O)N(CC)C(=S)N2CCCN2CCN(Cc3ccccc3)CC2)cc1 (centres undefined) | - | - | - | - | - | - | . | .
O=C(O)c1cc(-c2ccc(Cl)s2)nc2ccccc12 | - | - | - | - | - | -27 | - | ?
COc1ccc(C2CN=NC23CCc2ccccc2C3=O)cc1 (centres undefined) | - | - | - | - | - | -20 | - | .
Oc1ccccc1CNc1ccc(Br)cn1 | . | - | . | . | . | . | . | .
NS(=O)(=O)c1cccc(NC(=O)COc2ncnc3c2cnn3-c2ccccc2)c1 | - | - | - | - | - | -20 | ? | .
CCCC(=O)Nc1cccc(C(=O)Nc2ccccc2OCC)c1 | - | . | - | - | - | -27 | - | -
CCOC(=O)C1NN=C(C(=O)c2ccccc2)C1c1ccc(OC)cc1 (centres undefined) | - | - | - | - | - | -25 | - | -
CC(=O)Nc1ccc(Nc2nc(C)c([N+](=O)[O-])c(N(C)c3ccccc3)n2)cc1 | - | . | - | - | - | -44 | ? | ?
COc1ccc2c(c1)c(C(C)=O)c(C)n2CCc1ccc(OC)c(OC)c1 | - | - | - | - | - | -33 | - | .
COc1ccc(C#Cc2ccc([C@@H]3[C@H](CO)N4CCCCN(C(=O)Nc5cccc(F)c5)C[C@@H]34)cc2)cc1 | 76 | - | - | - | - | -49 | . | ?
C/C(=N\NC(=O)COc1ccc(C)cc1[N+](=O)[O-])c1cccs1 | - | - | - | - | - | - | . | .
CC1(CCC(=O)N2CCCC(N3CCN(c4ccc(F)cc4)CC3)C2)CC1 (centres undefined) | - | - | - | - | - | -25 | - | ?
COc1ccc(CN(C)C[C@H]2Oc3c(NC(=O)Nc4ccc(C(F)(F)F)cc4)cccc3C(=O)N([C@H](C)CO)C[C@@H]2C)cc1 | - | - | - | . | - | . | . | .
COc1ccc(OC)c(-c2csc(NC(=O)C3COc4ccccc4O3)n2)c1 (centres undefined) | - | - | - | - | - | -23 | - | .
CCn1cc(Cl)c(C(=O)Nc2cccc(C(F)(F)F)c2)n1 | - | - | - | - | - | -23 | - | .
C[C@H](CO)N1C[C@H](C)[C@H](CN(C)C)OCCCC[C@H](C)Oc2ccc(NC(=O)Nc3cccc4ccccc34)cc2C1=O | - | - | - | - | - | - | - | ?
Cn1c(CO)cnc1SCC(=O)c1ccc(Br)cc1 | - | - | - | - | - | -21 | - | -
COc1ccccc1/C=C1/SC(=S)N(CCC(=O)Nc2cccnc2)C1=O | - | . | - | - | - | - | . | .
COc1ccc(-c2cn(C[C@@H](Cc3ccccc3)NC(=O)Nc3ccccc3)nn2)cc1OC | - | . | - | . | - | . | . | .
Cc1noc(C)c1NC(=O)Nc1ccc2c(c1)C(=O)N([C@H](C)CO)C[C@@H](C)[C@H](CN(C)C(=O)Nc1ccc3c(c1)OCO3)OCCCC[C@@H](C)O2 | . | - | - | - | - | - | - | ?
COc1ccc(CN(C)CC(=O)Nc2cccc3ccccc23)cc1F | - | . | - | - | - | - | . | .
CC(=O)c1cccc(NC(=O)COC(=O)CCC(=O)c2ccc(F)cc2)c1 | - | - | - | - | - | -17 | - | .
Cc1ccc(-c2ccc([C@H]3[C@@H](CO)N4C(=O)CN(C(=O)c5ccc(F)cc5)C[C@@H]34)cc2)cc1 | - | - | - | - | - | - | . | .
CCOC(=O)C1CCCN(Cc2c(Cl)cccc2Cl)C1 (centres undefined) | . | - | - | - | - | -23 | - | -
